In PubChem BioAssay AID2551 (National Center for Advancing Translational Sciences (NCATS), 2010):
Screen size: about 310,000 compounds; about 17,000 (5.5%) were called active. Another 11% or so got no clear call; they are omitted. Calls come from the whole dose curve; as a rule, active = well fitted inhibition curve with a large enough effect; inconclusive = small, poorly fitted or top-dose-only effect, or effect the other way; inactive = no such curve, though single readings can be large or run the other way. The full list was thinned out, with actives kept by preference.

The molecules below were run against Nuclear receptor ROR-gamma (Mus musculus) (UniProt P51450) (assay: qHTS for inhibitors of ROR gamma transcriptional activity). Details: Drosophila S2 Gal4-RORgamma UAS-luciferase reporter, 20 h; series mostly up to 53.6 µM; activity change, negative = inhibition: at the top concentration.
Nuclear receptor ROR-gamma (Mus musculus), sequence (P51450 whole entry, looked up, the tested form may be a part): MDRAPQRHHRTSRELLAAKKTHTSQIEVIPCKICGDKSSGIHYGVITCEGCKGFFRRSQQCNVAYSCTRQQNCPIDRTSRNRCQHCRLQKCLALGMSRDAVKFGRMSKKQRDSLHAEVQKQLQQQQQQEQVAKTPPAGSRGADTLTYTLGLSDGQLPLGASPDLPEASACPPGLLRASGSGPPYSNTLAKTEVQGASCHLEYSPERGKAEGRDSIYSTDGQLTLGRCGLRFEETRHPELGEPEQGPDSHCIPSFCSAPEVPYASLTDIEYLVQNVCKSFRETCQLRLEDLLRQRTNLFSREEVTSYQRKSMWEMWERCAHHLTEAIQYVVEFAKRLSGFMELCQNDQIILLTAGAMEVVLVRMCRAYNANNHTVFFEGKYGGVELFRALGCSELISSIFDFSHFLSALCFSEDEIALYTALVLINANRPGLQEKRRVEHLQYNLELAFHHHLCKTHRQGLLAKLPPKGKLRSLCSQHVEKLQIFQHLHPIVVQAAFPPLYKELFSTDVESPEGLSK
In short: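 Stable Schneider cell line, Gal4 DNA-binding domain fused to ROR gamma, UAS-luciferase. Cmpd 1 hr RT → CuSO4 700 uM final → 20 hr RT → luciferase reagent 10 min → luminescence.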
% is set by controls: 0 for no effect and ±100 for the full control effect; potency is the fitted concentration of half-maximal effect.
Note: nearly all actives have a fitted effect of over 60% in size.

Structure (SMILES)	activity change, negative = inhibition	Potency
C=CCn1c(=O)c(C(=O)Nc2ncccc2O)c(O)c2ccccc21	-18% (inactive)	–
Cc1ccc(N2CCN(C(=O)c3cccs3)CC2)c(C)c1	-16.4% (inactive)	–
CC1CCCCN1S(=O)(=O)c1ccc(C(=O)Nc2nnc(-c3cccs3)o2)cc1 (stereo not drawn)	–	0.0891 µM (active)
O=C(CC1CCCCC1)NCc1ccccc1	-26.9% (inactive)	–
COc1ccccc1/C=N\Nc1cc(C)nc(-n2nc(C)cc2C)n1	–	0.251 µM (active)
Cc1ccc(C(=O)N/C(=C\c2ccc(F)cc2)C(=O)NCCN2CCOCC2)cc1	-1.59% (inactive)	–
O=C(Nc1cccc(-n2cnnn2)c1)c1cccnc1	12.2% (inactive)	–
Cc1c(Cl)cccc1NC(=O)CCC(=O)N/N=C/c1ccco1	4.27% (inactive)	–
Brc1cc(/C=N/n2cnnc2)oc1Br	37.3% (inactive)	–
CCNC(=O)CC1C(=O)N(c2ccc(OC)cc2)C(=O)N1CCOC (stereo not drawn)	-1.87% (inactive)	–
Cc1cc(O)c(C2(O)C(=O)Nc3ccccc32)cc1C (stereo not drawn)	19.9% (inactive)	–
O=C1c2ccccc2S(=O)(=O)N1Cc1c(F)cccc1Cl	14.6% (inactive)	–
C/C(=N\NC(=O)c1nc(C)cc(C)n1)c1ccccc1	4.85% (inactive)	–
O=C(c1cc2ccccc2o1)N1CCN(c2cccc(C(F)(F)F)c2)CC1	33.7% (inactive)	–
CC(C)c1ccc(N2CCN(C(=O)c3ccccc3NC(=O)/C=C(\C(=O)O)c3ccccc3)CC2)cc1	–	3.16 µM (active)
CSc1ncc(C(=O)Nc2ccc(C)cc2C)c(C)n1	11.4% (inactive)	–
C/C(=N\NC(=O)c1ccc2ccccc2c1)c1cccnc1	-21.8% (inactive)	–
O=S(=O)(c1ccc(Cl)s1)N1CCC2(CC1)OCCO2	3.72% (inactive)	–
Cc1nc2cc(C(F)(F)F)ccc2n1CCNc1nc(-c2cc(Cl)c(N)c(Cl)c2)cs1	–	17.8 µM (active)
COc1ccc(-c2noc(C(C)NS(=O)(=O)c3ccc(NC(C)=O)cc3)n2)cc1 (stereo not drawn)	37.7% (inactive)	–
O=S(=O)(Oc1ccccc1C(=S)N1CCOCC1)c1ccc(Cl)cc1	-1.78% (inactive)	–
COC(=O)[C@@H]1CCCN1C(=O)c1cc(COc2cccc3cccnc23)on1	-12.3% (inactive)	–

Structure (SMILES)	activity change, negative = inhibition	Potency
CC(=N\NC(=O)c1cc(Br)ccc1O)/C(=N/O)C(=O)Nc1ccccc1	–	7.94 µM (active)
Cc1[nH]c2ccccc2c1CCN(Cc1cccs1)C(=S)NC(C)(C)C	3.01% (inactive)	–
CC1CCN(c2ccc(C(=O)Nc3nnc(C4CC4)s3)cc2[N+](=O)[O-])CC1	-38.9% (inactive)	–
CC(=O)N1N=C(c2ccncc2)OC1(Cc1ccccc1)Cc1ccccc1	-14.5% (inactive)	–
CCCNC(=O)c1c(N)n(-c2ccc(S(N)(=O)=O)cc2)c2nc3ccccc3nc12	–	12.6 µM (active)
O=C(CN1C(=O)COc2ccc(Cl)cc21)N1CCOCC1	-30.2% (inactive)	–
O=C(Cc1ccc([N+](=O)[O-])cc1)Nc1ccc(C(=O)N2CCOCC2)cc1	-21% (inactive)	–
CC(=O)C1=C(O)C(=O)N(c2ccc(Br)cc2)C1c1ccc([N+](=O)[O-])cc1 (stereo not drawn)	-3.44% (inactive)	–
COc1ccc(N(CC(=O)Nc2cc(OC)cc(OC)c2)S(=O)(=O)c2c(C)n[nH]c2C)cc1	-11.3% (inactive)	–
COC(=O)C(NC(C)=O)(Nc1nc2c(s1)CCCC2)C(F)(F)F (stereo not drawn)	0.2% (inactive)	–
COc1ccc(NC(=O)N2CCCC(C(=O)Nc3ccccc3OC)C2)cc1 (stereo not drawn)	-2.34% (inactive)	–
CCOc1ccccc1-c1cc(C(=O)N2CCOCC2)c2ccccc2n1	28.2% (inactive)	–
COc1ccccc1/C=C1\SC(=O)N(CCC(=O)N(C)C2CCS(=O)(=O)C2)C1=O (stereo not drawn)	-41.4% (inactive)	–
CCNC(=S)Nc1ccc(OC(F)(F)F)cc1	–	8.91 µM (active)
CC(C)NC(=O)N1CCN(c2ccncc2S(=O)(=O)N2CCCCC2)CC1	8.85% (inactive)	–
CCOC(=O)c1c(NC(=O)C(C)Sc2c[nH]c3ccccc23)sc2c1CCC2 (stereo not drawn)	22.1% (inactive)	–
Cc1cc(S(=O)(=O)NCc2ccccn2)c(Cl)cc1Cl	–	7.08 µM (active)
O=[N+]([O-])c1cccc2ncccc12	24.3% (inactive)	–
Fc1ccc(NC(=S)N2CCc3[nH]c4ccccc4c3C2)cc1	-5.26% (inactive)	–
CC(NC(=S)Nc1ccccc1)C(c1cccs1)N1CCOCC1 (stereo not drawn)	–	11.2 µM (active)
COC(=O)C1=CN(Cc2ccc(OC)cc2)C=C(C(=O)OC)C1c1ccc(O)c(OC)c1	2% (inactive)	–
COc1ccc(S(=O)(=O)Nc2ccc(O)c(Sc3nc4ccccc4s3)c2)cc1	1.49% [at 10 µM] (inactive)	–

Structure (SMILES)	activity change, negative = inhibition	Potency
CC1(c2ccc3ccccc3c2)NC(=O)N(CC(N)=O)C1=O (stereo not drawn)	-5.53% (inactive)	–
Cc1c(C)c(C)c(S(=O)(=O)N2CCC3(CC2)OCCO3)c(C)c1C	-34.3% (inactive)	–
Nn1cnnc1N/N=C/c1cc([N+](=O)[O-])c(Cl)cc1Cl	–	11.2 µM (active)
CC/C(=N\NC(=O)c1ccccc1Cl)c1ccc(Br)s1	–	11.2 µM (active)
CC(=O)c1ccc(NC(=O)CCNS(=O)(=O)c2cc(Br)cnc2N)cc1	12.9% (inactive)	–
CCOC(=O)N1CCN(C(=O)COc2ccc(Cl)cc2C)CC1	-1.24% (inactive)	–
Cc1nc2ccccc2c(C)c1C(=O)c1ccc(F)cc1	-4.49% (inactive)	–
CC1CCN(C(=O)c2ccc3c(=O)n4c(nc3c2)CCCCC4)CC1	-0.982% (inactive)	–
CCOc1c2ccc(C(=O)NCc3ccc4c(c3)OCO4)cc2nn1C	-5.74% (inactive)	–
CC(=O)N1CCOc2ccc(S(=O)(=O)N3CCN(c4cccc(C(F)(F)F)c4)CC3)cc21	30.8% (inactive)	–
CC1CN(C(=O)CCC(=O)NCc2cccnc2)c2ccccc2O1 (stereo not drawn)	-22.8% (inactive)	–
CN(C)CCN(Cc1ccccc1)S(=O)(=O)c1csc(C(N)=O)c1	-20.5% (inactive)	–
CC(=O)c1ccc(OC(=O)N2CCOCC2)cc1	-0.265% [at 1.91 µM] (inactive)	–
COCCNc1nc(-n2nc(C)cc2C)nc2sc3c(c12)CCCC3	–	0.562 µM (active)
O=C(COC(=O)c1ccc(F)cc1)NCCCc1ccccc1	-5.4% (inactive)	–
COc1ccc(CC(=O)N2N=C(C)CC2(O)C(F)(F)F)cc1 (stereo not drawn)	–	7.94 µM (active)
Cc1cccc(C)c1NC(=O)CSc1nnc(-c2ccccc2)n1Cc1ccc2c(c1)OCO2	2.3% (inactive)	–
O=C(COC(=O)c1ccccn1)Nc1cccc2ccccc12	-8.28% (inactive)	–
COc1ccc(NC(=O)CNC(=O)Cc2ccccc2)cc1OC	0.651% (inactive)	–
CCCc1cc(=O)[nH]c(SCC(=O)Nc2sc3c(c2C#N)CCCC3)n1	33.4% (inactive)	–
O=S(=O)(NC1CCCC1)c1ccc(-n2cnnn2)cc1	-26.9% (inactive)	–
Cc1ccc(C)c(N2CCN(C(=O)CCCCn3c(=O)[nH]c4ccccc4c3=O)CC2)c1	4.13% (inactive)	–

Structure (SMILES)	activity change, negative = inhibition	Potency
Cc1noc(C)c1/C=N/Nc1ccc2ccccc2n1	18.6% (inactive)	–
O=C(NCc1ccccn1)C1CCN(S(=O)(=O)c2ccc(Br)cc2)CC1	-18.1% (inactive)	–
Cc1nn(CC(=O)NCCc2ccccc2)c(=O)c2cc3occc3n12	19.9% (inactive)	–
Cc1cc(C(=O)NCCCc2ccccc2)no1	17.6% (inactive)	–
CN(c1ccccc1)S(=O)(=O)c1cc(C(=O)Nc2nc3ccccc3[nH]2)ccc1Cl	–	2.82 µM (active)
O=c1oc(/C=C/c2ccccc2)nc2ccccc12	0.954% (inactive)	–
Cc1ccc(S(=O)(=O)NNC(=O)/C=C/c2cccc(F)c2)cc1	-0.345% (inactive)	–
COc1ccc(NC(=O)NN2CCN(C)CC2)c(OC)c1	10.2% (inactive)	–
COC(=O)c1cccc(C(=O)N2CCC(CCC(=O)NCc3ccc(F)cc3)CC2)c1	7.81% (inactive)	–
Cc1ccc(C)c(S(=O)(=O)N2CCCOC2CNC(=O)C(=O)NC2CCCCC2)c1 (stereo not drawn)	-12.7% (inactive)	–
Cc1nn(C)cc1S(=O)(=O)N1CCN(c2ccc(F)cc2)CC1	-15.6% (inactive)	–
O=C(Cc1ccc(F)cc1)N/N=C/c1ccc2c(c1)OCO2	-4.2% (inactive)	–
COc1ccc(S(=O)(=O)/N=C2\C=C(NS(=O)(=O)c3ccccc3)C(=O)c3ccccc32)cc1	-36.9% (inactive)	–
Cc1coc2c1c(C)cc1oc(=O)c(CC(=O)NCC(=O)N[C@H](C(=O)O)C(C)C)c(C)c12	-3.21% (inactive)	–
Cc1cc(N2CCCC2)n2nc(C)c(-c3ccccc3)c2n1	19% (inactive)	–
CCOc1ccc(NC(=O)CC(Cc2ccc(Cl)cc2)C(=O)O)cc1 (stereo not drawn)	3.83% (inactive)	–
CC1CCCCN1CCCNc1ccc(C(CC(N)=O)NC(=O)c2ccccc2)cc1[N+](=O)[O-] (stereo not drawn)	-13.3% (inactive)	–
COc1ccc(N(CC(=O)NCc2ccc(F)cc2)C(=O)CCC(=O)Nc2nccs2)cc1	-29.3% (inactive)	–
Nc1nc(Nc2ccccc2F)nc(NC2CCCCC2)c1[N+](=O)[O-]	16.6% (inactive)	–
C/C(=N\NC(=S)NCc1ccccc1)c1ccc(Cl)cc1	–	3.55 µM (active)
COc1cc2c(cc1/C=C1/NC(=O)N(c3ccccc3)C1=O)OCO2	1.89% (inactive)	–
COc1ccc(-n2cnnc2SCC(=O)Nc2cccc(S(N)(=O)=O)c2)cc1	-9.16% (inactive)	–

Structure (SMILES)	activity change, negative = inhibition	Potency
Cc1ccc(N2C(=O)C3C4C=CC(CC4)C3C2=O)cc1Br (stereo not drawn)	-11.5% (inactive)	–
CCOC(=O)C1(Cc2ccccc2C)CCCN(C(=O)CN2C(=O)CSC2=O)C1 (stereo not drawn)	0% (inactive)	–
COc1ccc(Cn2c(=S)[nH]c3cc(C(=O)NCCCN4CCOCC4)ccc3c2=O)cc1	-17.8% (inactive)	–
Cc1c(CN2CCC(CO)(CCOc3ccccc3)CC2)[nH]c2ccc(Cl)cc12	–	11.2 µM (active)
COc1ccc(N2CC(C(=O)N[C@@H](C)C(=O)N3CCCCC3)CC2=O)cc1 (stereo partly drawn)	-8.28% (inactive)	–
Cc1ccc(NC(=S)N(CCN2CCCCC2)Cc2ccco2)cc1C	–	10 µM (active)
CCCc1cc(=O)[nH]c(SCC(=O)N2CCN(S(=O)(=O)c3ccc(C)cc3C)CC2)n1	4.85% [at 10 µM] (inactive)	–
Cc1ccc(C)c2[nH]c(=O)c(CN(Cc3cccnc3)C(=S)NCc3ccco3)cc12	30.7% (inactive)	–
COCC1CCN(C(=O)C2CCC(=O)N(CC3CCCCC3)C2)CC1 (stereo not drawn)	-17% (inactive)	–
COc1cccc(-c2nnc(NC(=O)c3ccc(S(=O)(=O)N(CC(C)C)CC(C)C)cc3)o2)c1	–	0.282 µM (active)
CC(C)(C)OC(=O)N1CCC(C(=O)NNC(=O)c2ccc(Cl)cc2Cl)CC1	-7.57% (inactive)	–
Cc1ccc(C(=O)CSc2ccccc2C(=O)O)cc1	–	10 µM (active)
O=C(COC(=O)c1ccc(F)cc1)Nc1nc2ccc([N+](=O)[O-])cc2s1	-1.04% (inactive)	–
NC(=O)C(=O)N/N=C/c1ccc([N+](=O)[O-])o1	-19.4% [at 10 µM] (inactive)	–
Cn1c(CCCOc2ccc(Cl)cc2Cl)n[nH]c1=S	–	6.31 µM (active)
O=C(NCCCc1ccccc1)C(=O)c1c[nH]c2ccccc12	15.9% (inactive)	–
CC(=O)Nc1ccc(S(=O)(=O)Nc2cc(C)cn(Cc3ccc(C)cc3)c2=O)cc1	0% (inactive)	–
CCOC(=O)c1cnc(Nc2nc3ccccc3o2)nc1CSC(=S)N1CCCCC1	–	0.447 µM (active)
COc1ccc(C(CNC(=O)COc2ccc([N+](=O)[O-])cc2)N2CCCCC2)cc1 (stereo not drawn)	-1.04% (inactive)	–
CCN(CC)c1ccc(C(=O)Nn2c(C)nc3ccccc3c2=O)cc1	-16.6% (inactive)	–
